Experimental data taken from PubChem BioAssay (EPA / NIEHS).
Active and inactive are the calls of the source. How the source made its calls: active means hit-call score of the fitted dose curve at least 0.9, where 1 is the maximum; inactive means score below 0.9.

Key:
[1] = read-out: TIMP metallopeptidase inhibitor 2 (TIMP2), TIMP2 (gene 7077); experiment: BSK_KF3CT_TIMP2: BioMAP Diversity Plus: KF3CT Assay for TIMP metallopeptidase inhibitor 2 (TIMP2) Biomarker Activity (AID 2283071); settings: primary human keratinocytes with fibroblasts; actives raise or lower the signal
Outline: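 ELISA readout of TIMP-2 in keratinocyte plus foreskin fibroblast co-cultures (human skin primary cells), 24 h post-dose. Gain or loss of signal fitted relative to DMSO.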

[2] = read-out: Transforming growth factor beta 1 (TGFb1), TGFB1 (gene 7040); experiment: BSK_KF3CT_TGFb1: BioMAP Diversity Plus: KF3CT Assay for Transforming growth factor beta 1 (TGFb1) Biomarker Activity (AID 2283072); settings: primary human keratinocytes with fibroblasts; actives raise or lower the signal
Outline: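 Read-out: ELISA for TGF-b1 in keratinocyte/foreskin fibroblast human skin co-culture, 24 h after dosing; bidirectional curve fit vs DMSO baseline; gain or loss of signal scored.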

[3] = read-out: C-C motif chemokine 2 (Homo sapiens) (UniProt P13500); experiment: BSK_KF3CT_MCP1: BioMAP Diversity Plus: KF3CT Assay for Monocyte Chemoattractant Protein 1 (MCP1/CCL2) Biomarker Activity (AID 2283073); settings: primary human keratinocytes with fibroblasts; actives raise or lower the signal
Outline: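 Human keratinocyte plus foreskin fibroblast primary co-culture exposed to chemical for 24 h. MCP-1 levels measured by ELISA. Bidirectional curve fitting relative to DMSO negative control as baseline.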

CD40, CD40 (gene 958) [4] = experiment: BSK_LPS_CD40: BioMAP Diversity Plus: LPS Assay for CD40 Biomarker Activity (AID 2283076); settings: primary human HUVEC with PBMC; actives raise or lower the signal
Outline: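 Primary human umbilical vein endothelial cells co-cultured with peripheral blood mononuclear cells, LPS-stimulated, were dosed with chemical and read 24 h later. CD40 levels were measured by ELISA and fitted bidirectionally against DMSO as negative control and baseline.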

[5] = read-out: E-selectin (Homo sapiens) (UniProt P16581); experiment: BSK_LPS_Eselectin: BioMAP Diversity Plus: LPS Assay for Eselectin Biomarker Activity (AID 2283077); settings: primary human HUVEC with PBMC; actives raise or lower the signal
Outline: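 Human umbilical vein endothelial cells co-cultured with peripheral blood mononuclear cells under LPS stimulation; E-selectin measured by ELISA 24 h after chemical dosing. Activity fitted bidirectionally against DMSO as negative control and baseline.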

[6] = read-out: Interleukin-8 (IL8), CXCL8 (gene 3576); experiment: BSK_LPS_IL8: BioMAP Diversity Plus: LPS Assay for Interleukin-8 (IL8) Biomarker Activity (AID 2283078); settings: primary human HUVEC with PBMC; actives raise or lower the signal
Outline: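 Human umbilical vein endothelial cells co-cultured with PBMC were stimulated with LPS; IL-8 levels were measured by ELISA 24 h after chemical dosing. Activity was fitted bidirectionally against DMSO as negative control and baseline.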

[7] = BSK_LPS_SRB: Viability Assessment in the BioMAP Diversity Plus: LPS Assay (AID 2283079); settings: primary human HUVEC with PBMC;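 further: total protein by sulforhodamine B absorbance as a cytotoxicity measure; measured one day after compound addition; fitted in both directions against DMSO so loss or gain of signal counts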
Outline: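 Human umbilical vein endothelial cells co-cultured with PBMC (LPS system) were dosed for 24 h. Total protein was stained with 0.1% sulforhodamine B after 10% TCA fixation, read at 560 nm, and fitted bidirectionally against DMSO baseline.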

[8] = read-out: Interleukin-1 alpha (IL1a), IL1A (gene 3552); experiment: BSK_LPS_IL1a: BioMAP Diversity Plus: LPS Assay for Interleukin-1 alpha (IL1a) Biomarker Activity (AID 2283080); settings: primary human HUVEC with PBMC; actives raise or lower the signal
Outline: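 Human umbilical vein endothelial cells co-cultured with peripheral blood mononuclear cells were LPS-stimulated and exposed to test chemicals for 24 h. IL-1 alpha was quantified by ELISA, with bidirectional curve fitting against DMSO as the negative control and baseline.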

[9] = BSK_LPS_PGE2: BioMAP Diversity Plus: LPS Assay for Prostaglandin E2 (PGE2) Biomarker Activity (AID 2283082); settings: primary human HUVEC with PBMC; actives raise or lower the signal;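 on AC50: secreted prostaglandin E2 measured by ELISA in LPS-stimulated co-culture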
Outline: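 ELISA read-out of PGE2 from human umbilical vein endothelial cells co-cultured with peripheral blood mononuclear cells under LPS, 24 h post-dose. Gain or loss of signal scored relative to DMSO baseline.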

[10] = read-out: Macrophage colony-stimulating factor (MCSF), CSF1 (gene 1435); experiment: BSK_LPS_MCSF: BioMAP Diversity Plus: LPS Assay for Macrophage colony-stimulating factor (MCSF) Biomarker Activity (AID 2283083); settings: primary human HUVEC with PBMC; actives raise or lower the signal
Outline: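 Human umbilical vein endothelial cells co-cultured with peripheral blood mononuclear cells were exposed to compound for 24 h. M-CSF levels were measured by ELISA, and bidirectional curve fitting used DMSO as the negative control and baseline.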

[11] = read-out: Tissue Factor, F3 (gene 2152); experiment: BSK_LPS_TissueFactor: BioMAP Diversity Plus: LPS Assay for Tissue Factor Biomarker Activity (AID 2283084); settings: primary human HUVEC with PBMC; actives raise or lower the signal
Outline: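 Human umbilical vein endothelial cells co-cultured with peripheral blood mononuclear cells were dosed and stimulated with LPS. Cell-surface CD142 was quantified by ELISA at 24 h. Activity was fitted bidirectionally against DMSO baseline.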

[12] = read-out: Tumor necrosis factor (Homo sapiens) (UniProt P01375); experiment: BSK_LPS_TNFa: BioMAP Diversity Plus: LPS Assay for Tumour Necrosis Factor alpha (TNFa) Biomarker Activity (AID 2283085); settings: primary human HUVEC with PBMC; actives raise or lower the signal;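 on AC50: TNFa protein level quantified by ELISA in the co-culture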
Outline: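 HUVEC/PBMC co-culture, LPS-stimulated; 24 h post-dose; TNFa by ELISA; gain or loss of signal fitted bidirectionally vs DMSO baseline.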

[13] = read-out: Vascular cell adhesion molecule 1 (VCAM1), VCAM1 (gene 7412); experiment: BSK_LPS_VCAM1: BioMAP Diversity Plus: LPS Assay for Vascular cell adhesion molecule 1 (VCAM1) Biomarker Activity (AID 2283086); settings: primary human HUVEC with PBMC; actives raise or lower the signal
Outline: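 ELISA read-out of VCAM-1 at 24 h post-dosing in an LPS-driven HUVEC/PBMC primary human co-culture; gain or loss of signal fitted bidirectionally against DMSO baseline. Cytotoxicity tracked in parallel cultures by SRB total-protein staining.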

CD40, CD40 (gene 958) [14] = experiment: BSK_SAg_CD40: BioMAP Diversity Plus: SAg Assay for CD40 Biomarker Activity (AID 2283088); settings: primary human HUVEC with PBMC; actives raise or lower the signal
Outline: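 Human umbilical vein endothelial cells co-cultured with PBMC; CD40 levels measured by ELISA with fluorescence read-out 24 h after chemical dosing. Gain or loss of signal fitted bidirectionally against DMSO baseline.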

CD69, CD69 (gene 969) = experiment: BSK_SAg_CD69: BioMAP Diversity Plus: SAg Assay for CD69 Biomarker Activity (AID 2283089); settings: primary human HUVEC with PBMC; actives raise or lower the signal;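 on AC50: cell surface CD69 protein quantified by ELISA with fluorescence detection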
Outline: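 HUVEC co-cultured with PBMC were dosed with chemical, and CD69 was measured by ELISA with fluorescence read-out 24 h later. Bidirectional curve fitting used DMSO as negative control and activity baseline.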

[15] = read-out: Monocyte Chemoattractant Protein-1 (MCP1), CCL2 (gene 6347); experiment: BSK_SAg_MCP1: BioMAP Diversity Plus: SAg Assay for Monocyte Chemoattractant Protein-1 (MCP1) Biomarker Activity (AID 2283090); settings: primary human HUVEC with PBMC; actives raise or lower the signal
Outline: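 Values derive from bidirectional fitting of ELISA-measured MCP1 against DMSO controls. Readings were taken 24 h after dosing human vascular endothelial cells co-cultured with peripheral blood mononuclear cells under superantigen stimulation.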

[16] = read-out: Monocyte Chemoattractant Protein-1 (MCP1), CCL2 (gene 6347); experiment: BSK_LPS_MCP1: BioMAP Diversity Plus: LPS Assay for Monocyte Chemoattractant Protein-1 (MCP1) Biomarker Activity (AID 2283081); settings: primary human HUVEC with PBMC; actives raise or lower the signal;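 on AC50: secreted MCP-1 protein quantified by ELISA in culture supernatant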
Outline: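 HUVEC plus PBMC co-culture (human primary cells, LPS system) exposed to test chemical for 24 h; MCP-1 measured by ELISA. Bidirectional curve fitting against DMSO baseline; parallel SRB total-protein staining flags overt cytotoxicity.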

CD38, CD38 (gene 952) = experiment: BSK_SAg_CD38: BioMAP Diversity Plus: SAg Assay for CD38 Biomarker Activity (AID 2283087); settings: primary human HUVEC with PBMC; actives raise or lower the signal
Outline: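 Measures CD38 on a human endothelial/PBMC co-culture driven by SEB and TSST-1, 24 h after compound exposure, using ELISA with fluorescence detection; DMSO defines baseline for bidirectional curve fitting.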

[17] = read-out: urokinase plasminogen activator (uPA), PLAU (gene 5328); experiment: BSK_KF3CT_uPA: BioMAP Diversity Plus: KF3CT Assay for urokinase plasminogen activator (uPA) Biomarker Activity (AID 2283075); settings: primary human keratinocytes with fibroblasts; actives raise or lower the signal
Outline: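 Values derive from bidirectional fitting against DMSO controls. Keratinocyte/foreskin fibroblast co-cultures received chemical; 24 h later uPA was detected by ELISA, with SRB total-protein staining in parallel wells for overt cytotoxicity.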

Measured: AC50

E-selectin (Homo sapiens), sequence (P16581 whole entry, looked up): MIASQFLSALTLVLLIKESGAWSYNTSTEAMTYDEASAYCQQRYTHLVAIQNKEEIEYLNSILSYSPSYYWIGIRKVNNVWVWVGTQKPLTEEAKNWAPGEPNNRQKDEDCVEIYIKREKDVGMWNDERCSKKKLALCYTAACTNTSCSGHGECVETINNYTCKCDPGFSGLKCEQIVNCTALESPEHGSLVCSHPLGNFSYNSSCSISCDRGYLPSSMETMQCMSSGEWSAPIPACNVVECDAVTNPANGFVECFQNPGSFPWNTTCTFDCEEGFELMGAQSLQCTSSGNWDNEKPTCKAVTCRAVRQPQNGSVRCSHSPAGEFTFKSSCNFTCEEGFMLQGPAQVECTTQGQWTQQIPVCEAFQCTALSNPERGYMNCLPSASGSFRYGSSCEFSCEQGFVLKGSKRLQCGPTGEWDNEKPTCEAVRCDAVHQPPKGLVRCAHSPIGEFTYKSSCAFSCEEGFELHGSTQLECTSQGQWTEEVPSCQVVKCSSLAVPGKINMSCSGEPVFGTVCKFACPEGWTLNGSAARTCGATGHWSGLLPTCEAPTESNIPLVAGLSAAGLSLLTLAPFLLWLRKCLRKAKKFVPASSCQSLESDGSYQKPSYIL
Tumor necrosis factor (Homo sapiens), sequence (P01375 whole entry, looked up): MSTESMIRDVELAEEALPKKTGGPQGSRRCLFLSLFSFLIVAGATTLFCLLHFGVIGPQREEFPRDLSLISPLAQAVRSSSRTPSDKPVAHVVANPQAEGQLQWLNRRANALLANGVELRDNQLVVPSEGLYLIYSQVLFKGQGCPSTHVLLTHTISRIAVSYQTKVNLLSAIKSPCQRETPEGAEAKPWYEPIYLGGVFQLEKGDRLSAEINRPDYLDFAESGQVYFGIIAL

Oc1ccccc1
not listed: [16] | CD38, CD38 (gene 952) | [17]
inactive: all other assays above

Cc1c2ccccc2c(C)c2c1ccc1ccccc12
active: CD40, CD40 (gene 958) [4] 15.3 µM | [7] 24.8 µM | [8] 26.8 µM | [16] 25.3 µM | [10] 20 µM | [13] 24.1 µM | CD38, CD38 (gene 952) 28.6 µM | CD40, CD40 (gene 958) [14] 22.3 µM | CD69, CD69 (gene 969) 20 µM
inactive: [1] | [2] | [3] | [5] | [6] | [9] | [11] | [12] | [15]

O=C(O)Cn1c(=O)n(Cc2ccc(Br)cc2F)c(=O)c2ccc(Cl)cc21
active: [9] 10.5 µM | [12] 1.07 µM
not listed: [10] | [17]
inactive: all other assays above

CCCCCCCCCCCC[N+](C)(C)C
inactive: [9]
active: [1] 27.8 µM | [2] 26.6 µM | [3] 29.7 µM | [17] 34 µM | CD40, CD40 (gene 958) [4] 16.9 µM | [5] 20.3 µM | [6] 20 µM | [7] 25.7 µM | [8] 16.6 µM | [11] 32.4 µM | [12] 31.7 µM | [13] 25.7 µM | CD38, CD38 (gene 952) 17.4 µM | CD69, CD69 (gene 969) 18.1 µM | [15] 18.4 µM

CC(=O)N1CCN(c2ccc(OC[C@H]3CO[C@](Cn4ccnc4)(c4ccc(Cl)cc4Cl)O3)cc2)CC1
inactive: [3] | [9]
active: [1] 31.5 µM | [2] 29.2 µM | [17] 30.8 µM | CD40, CD40 (gene 958) [4] 11.8 µM | [5] 32.2 µM | [6] 29.9 µM | [7] 20 µM | [8] 35.6 µM | [11] 33 µM | [12] 36.7 µM | [13] 28.1 µM | CD40, CD40 (gene 958) [14] 24.1 µM | CD69, CD69 (gene 969) 25.4 µM | [15] 30.1 µM

OC12N=C(c3ccccc3)SC1Cc1cc(Cl)ccc12 (stereo not given)
active: CD40, CD40 (gene 958) [4] 16.8 µM | [8] 25.3 µM | [13] 10.3 µM | CD40, CD40 (gene 958) [14] 20 µM
not listed: [10] | [16] | [17]
inactive: all other assays above

Cc1cc(F)ccc1-c1cc(N2CC[C@@H](O)[C@H]2CO)ncc1N(C)C(=O)C(C)(C)c1cc(C(F)(F)F)cc(C(F)(F)F)c1
inactive: [9]
active: [1] 12.4 µM | [2] 25.1 µM | [3] 14.9 µM | CD40, CD40 (gene 958) [4] 8.65 µM | [5] 11.3 µM | [6] 10.8 µM | [7] 11.3 µM | [8] 9.95 µM | [10] 10.8 µM | [11] 12.9 µM | [12] 10.7 µM | [13] 11.2 µM | CD40, CD40 (gene 958) [14] 9.9 µM | CD69, CD69 (gene 969) 10.5 µM | [15] 10.3 µM
